Assay outcomes from PubChem.
Rows were chosen to be rich in hits. Some 1.8% of all compounds tested hit in one or more screens of this group.
NOD2 RIPK2 PPI – NOD2-RIPK2 binding disruptors in cells, primary screen, fluorescence, CHO cells, BLA complementation; Receptor-interacting serine/threonine-protein kinase 2 (Homo sapiens), O43353; CCF4 ratio; inhibition, % at 4.98 µM; hit rate 0.38% among 360,000; AID 624267, 2012; in the data active means inhibition above about 21%;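 further: 0% = vehicle only and 100% = reference blocker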
TLR9-MyD88 block – inhibitors of TLR9-MyD88 association in cells, primary screen, cell-based, CHO, BLA complementation, fluorescence | Toll-like receptor 9 (Homo sapiens) + Myeloid differentiation primary response protein … | CCF4 FRET ratio | inhibition, % at 4.98 µM | hit rate 0.21% among 340,000;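 active means inhibition above the mean over all tested compounds plus 3 SD, cut at about 21% in these data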;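 further: 0% = DMSO only wells and 100% = clavulanate BLA inhibitor control wells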
m5-HT2A agonist – mouse Htr2a agonists via beta-arrestin recruitment, primary screen, cell-based, luminescence; CHO-K1 mHTR2A beta-arrestin complementation; percent of 30 µM serotonin response; 5-hydroxytryptamine receptor 2A (Mus musculus), P35363; hit rate 0.66% among 360,000; activation, % at 7.6 µM;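 active means activation above a run cutoff, the mean activation of all tested compounds plus 3 SD, cut at about 14% in these data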;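 further: 0% = plate median of compound wells and 100% = 30 µM serotonin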
LANA-H2B inh – blockers of LANA interaction with H2A/H2B – biochemical, FP readout, HTS, primary screen | Protein LANA1 (Human herpesvirus 8 type P (isolate GK18)), Q9QR71 | cell-free LANA-H2A/H2B peptide, fluorescence polarization | inhibition, % (concentration not given with the values) | hit rate 0.6% among 320,000; in the data active means inhibition mostly above about 10%, no sharp cut-off; inactive means mostly below about 6.7%
TLR4 MyD88 comp – inhibitors of TLR4-MyD88 association in cells, primary screen, cell-based, HeLa CL3-4, BLA complementation, FRET ratio; HeLa CL3-4 TLR4/MyD88 BLA complementation; inhibition, % at 8.4 µM; hit rate 0.18% among 200,000; Toll-like receptor 4 (Homo sapiens) + Myeloid differentiation primary response protein …; in the data active means inhibition above about 25%;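 further: 0% = vehicle and 100% = reference inhibitor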
Rtt109 HAT inh – inhibitors of C. albicans Rtt109/Vps75 HAT, primary screen, biochemical, ThioGlo CoA-SH fluorescence, plate reader; Histone acetyltransferase RTT109 (Candida albicans (strain SC5314 / ATCC MYA-2876)), …; purified Rtt109/Vps75, 4 h; inhibition, % at 34.9 µM; hit rate 0.16% among 330,000; AID 540336, 2011;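 active means inhibition of at least 50% in every replicate; inconclusive means best replicate reaches 50% inhibition but some replicates fall short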
An asterisk follows results filed as active; u = inconclusive; x = not tested or not shown; + = active, no number.

SMILES	NOD2 RIPK2 PPI	TLR9-MyD88 block	m5-HT2A agonist	LANA-H2B inh	TLR4 MyD88 comp	Rtt109 HAT inh
Cc1csc(SCC(=O)NCCc2ccc(Cl)cc2)n1	-8	0	0	0	6	-7
COc1cc(F)ccc1-c1csc(C(O)c2ccc(F)c(F)c2)n1 (stereo unspecified)	-2	x	0	x	x	x
Cc1ccc(/C=C2/Sc3ccc(C(=O)NCCN4CCOCC4)cc3NC2=O)cc1	-3	7	-6	3	x	-4
CCOC(=O)C1CCCN(c2cc(=O)n(C3CCCCC3)c(=O)[nH]2)C1 (stereo unspecified)	-7	-1	3	7	0	59*
O=C(NC1CCCCC1)NC1(C(=O)N2CCN3CCCC3C2)CCCCC1 (stereo unspecified)	-9	-6	3	29*	-10	-4
CCCCNC(=O)C1(C)CCCCN1C(=O)c1ccc2sccc2c1 (stereo unspecified)	2	x	-3	x	x	x
CC(C)(C)c1cc[n+](-c2[nH]c(=O)sc2/C=N/NC([S-])=Nc2ccccc2)cc1	-13	-6	0	42*	x	3
COc1ccc(/C=C/C(=O)Nc2nnc(C(C)C)s2)cc1OC	-3	x	5	20*	x	x
CCOc1cc(S(=O)(=O)N2CC=C(c3ccc(F)cc3)CC2)c(OCC)cc1-n1cnnn1	5	-1	2	-3	1	-7
O=C(Nc1nnc(C2=COCCO2)o1)c1ccc([N+](=O)[O-])cc1	0	-5	5	-1	x	-10
O=C(CCn1c(=S)oc2ccccc21)Nc1cccc(F)c1	-9	8	-2	129*	9	x
C/C=C(\C)CN1CCC(n2nccc2NC(=O)c2ccc3c(c2)OCO3)CC1	-8	2	-6	75*	x	4
CCS(=O)(=O)N1CCC(C(=O)Nc2cccc(F)c2)CC1	5	-6	1	1	x	-4
Cc1cc(C)c(S(=O)(=O)NCc2ccc3c(c2)OCO3)c(C)c1	-8	-4	0	-2	x	-1
FC(F)(F)c1cc(Cl)c2nc(-c3ccccc3)c(Cc3ccccc3)n2c1	-12	x	-1	x	x	x
CCc1[nH]nc(C(=O)N/N=C/c2ccncc2)c1C	-1	6	-8	-3	x	4
CCN1C=CC(=C2C(=O)c3ccccc3C2=O)C=C1	-3	4	0	-3	-15	80*
Cn1c(=O)c(C(=O)c2ccc(S(C)(=O)=O)c(Cl)c2Cl)c(O)c2ccccc21	1	0	1	-2	x	-6
CCc1ccc(S(=O)(=O)NCC2(N3CCOCC3)CCCCC2)cc1	-7	12	-1	-2	x	7
CCn1ncc(C2=NOC(C(=O)NCc3ccc(Cl)cc3)C2)c1C (stereo unspecified)	13	-2	3	58*	13	2
CCOC(=O)N1CCN(C(=O)/C=C/c2ccc(C(C)(C)C)cc2)CC1	4	14	1	37*	x	6
COc1ccc(Cc2ccccc2C(=O)O)cc1	5	-9	5	x	x	x
Cc1ccc2nc(-c3ccc(NC(=S)NC4CC(C)(C)NC(C)(C)C4)cc3)sc2c1	-1	0	-3	1	-20	62*
COc1cc(Cl)c(S(=O)(=O)N2CCCC2)cc1Cl	-8	3	-1	-2	10	-2
O=C(CN1C(=O)NC(Cc2c[nH]c3ccccc23)C1=O)Nc1cccc(S(=O)(=O)N2CCOCC2)c1 (stereo unspecified)	2	-6	2	25*	x	-7
SMILES	NOD2 RIPK2 PPI	TLR9-MyD88 block	m5-HT2A agonist	LANA-H2B inh	TLR4 MyD88 comp	Rtt109 HAT inh
O=S(=O)(Oc1ccccc1-c1ccccc1)c1ccccc1	-15	3	-3	x	x	4
COc1ccc(OC)c(NC(=O)Cn2cccc2)c1	-2	-1	1	17*	4	-5
O=c1[nH]c2c(s1)C=Nc1ccccc1N2	3	0	-2	38*	-1	-1
COc1ccc(NC(=O)CSc2nn3c(=O)c(C)nnc3s2)cc1	0	10	-3	28*	x	-16
Cc1cc(C)c(NC(=O)CNC(=O)COC(=O)CN2C(=O)NC3(CCCC3)C2=O)c(C)c1	-4	9	-1	-7	x	8
CC(C)C[C@H]1CN(CCCC[C@H]2CNC(=O)C(=O)N2CCc2ccccc2)C(=O)C(=O)N1CC1CCCCC1	-5	x	-1	x	x	x
c1ccc(CN2CCN(c3ncnc4c3[nH]c3ccccc34)CC2)cc1	9	7	24*	1	5	2
CCCCC(C(=O)OCC)C(N)Cc1ccc(F)cc1 (stereo unspecified)	-6	-12	-1	20*	8	9
CCOC(=O)c1c(C)[nH]c(C2=NNC(=NC3CC3)SC2)c1C	-1	11	3	0	19	71*
CCCC[n+]1c(C)sc2ccc(C)cc21	-5	-8	0	3	-5	4
CC(NC(=O)C(=O)NN=C1CCCCCC1)c1ccccc1 (stereo unspecified)	-1	5	-4	-6	-12	-3
O=C1CCCN1CCC1CCN(C2CC(=O)N(c3ccc(Cl)cc3)C2=O)CC1 (stereo unspecified)	22*	-3	-3	3	15	-2
C=C1CC[C@@H]2[C@](C)(CCC[C@@]2(C)/C=C/[C@@H](O)C(C)(C)O)[C@H]1CC(=O)NCCS(=O)(=O)O	-3	-2	0	x	x	-9
Cc1c2cc(O)c(=O)cc-2oc2cc(O)c(O)cc12	-7	-11	4	114*	4	-6
CSCc1ccc(C(=O)NC2CC(C)(C)Cc3c2cnn3-c2ccc(F)cc2)o1 (stereo unspecified)	-3	-4	4	4	x	8
O=C(Cn1sc2ccccc2c1=O)NC12CC3CC(CC(C3)C1)C2	9	21*	8	0	-4	u
